± gives the standard deviation of the averaged measurements.
System: Caenorhabditis elegans N2 infected with Nematocida parisii ERTm1
Assay: progeny production relative to DMSO uninfected control; higher = more progeny despite microsporidia infection (inhibition of infection with low host toxicity)
Conditions: infection time 6 days
Summary of the method: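 Progeny production is reported as a percentage of spore-free vehicle wells and averaged across replicates. It was measured after bleach-synchronised wild-type C. elegans L1 larvae (100 per well) spent 6 days shaking at 21°C in K-medium with E. coli OP50, 15,000 N. parisii spores/μL and compound at 100 μM or 40 μM in 1% DMSO. Counting used Rose Bengal staining, flatbed scanning and WorMachine, and each compound and dose was tested three times.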

Compound	progeny production (40 µM) [%]	progeny production (100 µM) [%]
O=S(=O)(Nc1ccccc1)c1ccc(NC(=S)Nc2ccccc2)cc1	8.72 ± 4.5	11.2 ± 6.4
Cc1nc(Nc2ccc(F)cc2)nc(N2CCc3ccccc3C2C)c1C (centres undefined)	2.7 ± 0.53	20.9 ± 25
NC(=O)c1cnccn1	6.68 ± 7.5	6.97 ± 1.1
Nc1nc(NC2Cc3ccc(F)cc3C2)nc(N2CCCCC2)n1 (centres undefined)	5.65 ± 3.6	6.63 ± 4.3
Cc1onc(-c2ccccc2)c1-c1ccc(S(N)(=O)=O)cc1	3.75 ± 1.8	7.71 ± 5.3
CCCCOC(=O)Nc1cc2nc(C3CCCCC3)[nH]c2cc1N(CC)CC	6.28 ± 3	13.5 ± 8.2
C[C@H](NC(=O)C(=O)Nc1ccccc1C(C)(C)C)C(=O)N[C@@H](CC(=O)O)C(=O)COc1c(F)c(F)cc(F)c1F	5.12 ± 0.88	15 ± 11
O=C(Nc1cccc(C2=NCCN2)c1)c1ccc(-c2ccc(C(=O)Nc3cccc(C4=NCCN4)c3)cc2)cc1	7.71 ± 2.9	27.6 ± 16
Nc1nc2c(ncn2COCCO)c(=O)[nH]1	6.44 ± 2.2	8.34 ± 8.3
O=C(c1cc(O)nc2ccccc12)N1CCN(c2ccccc2)CC1	5.44 ± 4.1	9.85 ± 7.2
CC(=O)N[C@H](C)C(=O)N[C@H](Cc1ccccc1)C(=O)O	9.08 ± 7.2	10 ± 3.2
CC[C@H](NC(=O)[C@H](C)NC)C(=O)N1C[C@@H](O)C[C@H]1Cc1c(-c2[nH]c3cc(F)ccc3c2C[C@@H]2C[C@H](O)CN2C(=O)[C@H](CC)NC(=O)[C@H](C)NC)[nH]c2cc(F)ccc12	6.99 ± 3.1	17.7 ± 7.7
COc1cc(Cc2cc(N)nc(N)n2)cc(OC)c1OC	5.56 ± 1.2	19.2 ± 12
N=C(N)NCCCCC(=O)Nc1cc(C(F)(F)F)cc(NC(=O)c2cc(C(=O)Nc3cc(C(F)(F)F)cc(NC(=O)CCCCNC(=N)N)c3O[C@@H]3CCNC3)ncn2)c1O[C@@H]1CCNC1	7.1 ± 7.2	3.98 ± 2.8
NC(=O)C(c1ccccc1)(c1ccccc1)[C@H]1CCCN(CCc2ccc3c(c2)CCO3)C1	7.34 ± 0.47	15.2 ± 18
O=C(NCCN1CCCCC1)c1cccc(C(F)(F)F)c1	5.09 ± 1.5	18.2 ± 16
NC(=S)N/N=C/c1ncccc1N	8.43 ± 4.5	18.8 ± 12
O=C(NCc1ccccc1Cl)c1cnc2ccccc2n1	6.81 ± 1	12.1 ± 12
CS(=O)(=O)c1ccc(Oc2ccc(Cl)cc2)cc1	2.98 ± 0.48	13.1 ± 9.1
Nc1nc(N)c2c(Sc3ccccc3)cccc2n1	3.69 ± 1.5	16.4 ± 12
COc1ccc2cc3[n+](cc2c1OCCN(CCn1cncn1)Cc1ccc(F)cc1F)CCc1cc2c(cc1-3)OCO2	5.91 ± 1.2	17.3 ± 14

Compound	progeny production (40 µM) [%]	progeny production (100 µM) [%]
COC(=O)Nc1nc2c(C)cccc2[nH]1	13.8 ± 1.7	78.2 ± 11
CC(=O)NC[C@H]1CN(c2ccc(N3CCSCC3)c(F)c2)C(=O)O1	6.06 ± 3.1	10.4 ± 6.2
COc1cc(C2C3=C(CC(C)(C)CC3=O)Nc3ccccc3N2C(C)=O)ccc1OCc1ccccc1 (centres undefined)	2.3 ± 0.93	15.1 ± 15
COCCn1cnc2c(O)nc(Nc3ccccc3)nc21	8.43 ± 4.5	17.6 ± 6.1
O=C(O)CSc1cc(NS(=O)(=O)c2cccc3cccnc23)c2ccccc2c1O	6.14 ± 2.5	14.5 ± 8.5
COc1cc(NC(=O)CN2C(=O)NC(c3ccccc3)(c3ccccc3)C2=O)cc(OC)c1	3.5 ± 1	15.8 ± 11
COC(=O)Nc1nc2cc(Sc3ccccc3)ccc2[nH]1	7.64 ± 3.1	29.3 ± 18
O=S(=O)(Nc1cccc2cccnc12)c1ccccc1	5.03 ± 2.5	12.9 ± 7.2
Nc1nc2c(ncn2/C=C2/CC2(CO)CO)c(=O)[nH]1	3.83 ± 2.6	11.8 ± 3.7
O=C(O)/C=C/C=C/c1cccc(Oc2cc(Cl)cc(Cl)c2)c1	7.69 ± 2.2	13 ± 7.6
N#Cc1c(F)c(Cl)c(NCc2ccccc2)c(C#N)c1F	32.6 ± 17	15 ± 3.8
Nc1cc(N)c2nc(-c3ccccc3)c(Nc3ccc(F)cc3)nc2c1	4.57 ± 1.7	23.5 ± 17
Cn1cncc1[C@@](N)(c1ccc(Cl)cc1)c1ccc2c(c1)c(-c1cccc(Cl)c1)cc(=O)n2C	2.71 ± 0.38	8.73 ± 2.4
CC[C@@]1(O)C(=O)OCc2c1cc1n(c2=O)Cc2cc3c([N+](=O)[O-])cccc3nc2-1	5.77 ± 1.9	8.29 ± 3.3
O=C(NNC(=S)Nc1ccc(Cl)cc1)c1ccncc1	2.76 ± 1.4	18.4 ± 12
CCc1ccccc1OCCN1CCCCCC1	7.17 ± 1.6	20.2 ± 6
CCCCCCCc1[nH]c2ccccc2c(=O)c1O	7.38 ± 1.2	21.2 ± 19
O=C(O)C[C@H]1CC[C@H](c2ccc(-c3ccc(Nc4ccc(C(F)(F)F)nc4)cn3)cc2)CC1	4.2 ± 3.2	10.5 ± 6.4
NC(=O)c1ccccc1NC(=O)c1ccc(C(=O)Nc2ccccc2C(N)=O)cc1	8.47 ± 2.6	11.6 ± 6.2
CN(O)C(=O)c1cc2c(CN3CCC[C@H]3C(N)=O)cn(Cc3ccc(F)cc3)c2cn1	3.84 ± 1.6	11.1 ± 4.5
CCc1cc(Cc2cnc(N)nc2N)cc2c1N(C)CCC2C (centres undefined)	11.7 ± 8.4	4.65 ± 0.53

Compound	progeny production (40 µM) [%]	progeny production (100 µM) [%]
Oc1cccc(C(Nc2nccs2)c2ccc3cccnc3c2O)c1 (centres undefined)	4.05 ± 2	12.9 ± 2.9
O=S(=O)(NCB(O)O)c1ccc(-c2nnn[nH]2)cc1C(F)(F)F	7.63 ± 2.6	22.1 ± 6.9
CCc1nc(N)nc(N)c1C#CC(C)c1cc(OC)cc(-c2ccncc2)c1 (centres undefined)	5.28 ± 2.2	9.94 ± 7.4
Fc1cccc(Cl)c1C1CC(c2ccc(Cl)cc2)Nc2nnnn21 (centres undefined)	4.5 ± 4.2	7.47 ± 2.1
Cn1cc(NC(=O)c2cc(NC(=O)c3ccc(/C=C/c4cnc5ccccc5c4)cc3)cn2C)cc1C(=O)NCCN1CCOCC1	7.6 ± 3.5	15.5 ± 5.6
COc1ccc(SC(=O)N[C@H](CCC(=O)O)C(=O)O)cc1	9.06 ± 7.1	11.3 ± 0.6
O=C(N[C@H](Cc1cccc2ccccc12)C(=O)NCCc1c[nH]cn1)C1Cc2ccccc2C1	7.87 ± 3.1	17.2 ± 4.5
CCc1cc(CCC(=O)Nc2ccccc2O)c(O)nc1C	4.5 ± 1.7	9.45 ± 3.1
O=C(Nc1ncc(Cc2cccc3ccccc23)s1)C1CCCCC1	8.93 ± 0.69	13 ± 5.7
CN(C)c1[nH]c(=O)ncc1F	3.57 ± 3.5	14.8 ± 7.8
CNC(=O)C1O[C@@H](n2cnc3c(NCc4cccc(I)c4)nc(Cl)nc32)[C@H](O)[C@@H]1O (some centres undefined)	5.42 ± 1.8	12.6 ± 3.5
N=c1n(CCN2CCCCC2)c2ccccc2n1CC(O)COc1ccc(Cl)cc1Cl (centres undefined)	5.53 ± 1.7	9.49 ± 8.7
O=C(Nc1[nH]c(=O)ncc1F)c1ccccc1	4.09 ± 0.71	23.8 ± 20
Cc1[nH]c2ccccc2c1CCNCc1ccc(/C=C/C(=O)NO)cc1	6.83 ± 2.5	9.79 ± 7.8
COc1ccc(OCc2ccc(COc3c(Cl)cccc3Cl)cc2)c(Cl)c1	5.83 ± 3.1	12.3 ± 5.3
CC(C)N(c1cc(-c2ccccc2)sc1C(=O)O)C(=O)[C@H]1CC[C@H](C)CC1	4.15 ± 1.8	12.2 ± 7.8
O=C1C=C(c2ccccc2)S(=O)(=O)c2ccccc21	9.24 ± 1.8	38 ± 9.4
COc1ccc(NC(=O)c2cc3ccccn3n2)cc1	9 ± 5.7	13.6 ± 6
CCOc1ccc(/C=N/NC(=O)C2CC2c2ccc(C(C)(C)C)cc2)cc1OCC (centres undefined)	5.73 ± 4.8	12 ± 7.9
Nc1nnc(-c2ccc(Cl)cc2)s1	5.44 ± 1.4	16.3 ± 16
O=C(NCc1ccc2c3c(cccc13)C(=O)N2)c1cccs1	6.15 ± 4.4	9.75 ± 6.2

Compound	progeny production (40 µM) [%]	progeny production (100 µM) [%]
O=C(NCc1cccc2ccccc12)c1cccs1	3.62 ± 2.1	12.9 ± 10
CC1CN(c2ncnc3c2c(-c2ccccc2)cn3-c2ccc(F)cc2)CC(C)O1 (centres undefined)	4.39 ± 1.6	13.4 ± 13
O=c1cc(NCCCN[C@@H]2CCOc3c(Br)cc(Br)cc32)[nH]c2ccsc12	5.52 ± 2.9	8.91 ± 4
CN(C(=O)C1(c2ccc(Cl)cc2)CCC1)c1ccccc1	2.68 ± 1.6	14.9 ± 2.4
CCCCCCCCC(CP(=O)(O)C(C)N)C(=O)O (centres undefined)	7.53 ± 0.85	18.6 ± 11
O=C(NC(=O)N1CCCc2ccccc21)c1cccc(Cl)c1	2.7 ± 0.83	19.9 ± 14
Cc1c(CN(C)C(=O)/C=C/c2cnc3c(c2)C(C)(C)C(=O)N3)oc2ccccc12	6.13 ± 3.2	20.6 ± 20
O=c1ccc2ncc(=O)n3c2n1CC3CN1CCC(NCc2cc3c(cn2)OCCC3)CC1 (centres undefined)	2.13 ± 0.25	18.2 ± 18
CCN(CC)CCCC(C)Nc1ccnc2cc(Cl)ccc12 (centres undefined)	8.75 ± 5.2	5.16 ± 3.5
NC1C2CC3CC(C2)CC1C3 (centres undefined)	4.96 ± 2.6	13.2 ± 3.6
CCc1nc2ccc(Cl)cn2c1C(=O)NCc1ccc(N2CCC(c3ccc(OC(F)(F)F)cc3)CC2)cc1	4.78 ± 2.6	6.24 ± 4.5
COc1ccc(C)cc1NC(=O)c1ccc(S(=O)(=O)N2CCCCC2)cc1	7.49 ± 1.3	19.4 ± 16
Nc1nc(-c2ccccc2)nc2[nH]nc(Nc3ccc(C(F)(F)F)cc3)c12	7.69 ± 2.2	29.5 ± 27
CCC(CC)[C@H](NC(C)=O)[C@@H]1[C@H](O)[C@@H](C(=O)O)C[C@H]1NC(=N)N	6.29 ± 2.5	7.52 ± 7.1
Nc1nc(=O)[nH]cc1F	5.01 ± 1.2	23.7 ± 7.4
CNCC(=O)OCc1cccnc1N(C)C(=O)OC(C)[n+]1cnn(C[C@](O)(c2cc(F)ccc2F)[C@@H](C)c2nc(-c3ccc(C#N)cc3)cs2)c1 (some centres undefined)	7.13 ± 1.5	16.8 ± 10
O=C(O)C(Cc1c[nH]c2ccccc12)N1C(=O)c2ccccc2C1=O (centres undefined)	6.93 ± 1.2	9.79 ± 1.2
COc1ccc(C2=CC(c3c(F)cccc3Cl)n3ncnc3N2)cc1 (centres undefined)	3.01 ± 1.9	8.48 ± 5.9
COc1c(F)c(F)cc2c(=O)c(C(=O)O)cn(C3CC3)c12	6.01 ± 4.3	12.9 ± 4.6

— the supplement of paper PMC10732440
